Each structure is given as a SMILES string. About 350 (0.7%) of roughly 50,000 compounds were called active. This is one part of a sample in which actives are shown more often than they occur. Values without a mark were called inactive. Cut-off read from the data, not from the text of the source: active = inhibition above about 60%; inactive = the rest.

Sequence of Dual specificity protein phosphatase 3 (Homo sapiens) (P51452 whole entry, looked up): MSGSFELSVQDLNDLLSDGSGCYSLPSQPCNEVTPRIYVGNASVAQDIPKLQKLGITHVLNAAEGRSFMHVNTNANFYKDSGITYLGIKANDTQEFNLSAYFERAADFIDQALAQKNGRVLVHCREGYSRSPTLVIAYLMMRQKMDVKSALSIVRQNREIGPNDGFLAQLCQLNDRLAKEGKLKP

This assay has as its target Dual specificity protein phosphatase 3 (Homo sapiens) (UniProt P51452). Description: human DUSP3 activity blockers – biochemical, colorimetric, HTS, primary screen (AID 1992). The following applies: recombinant VHR phosphatase, colorimetric substrate read-out; at 20 µM; stronger effect = higher value.
The term inhibition denotes the change of the read-out against control, counted positive when it falls. For the compound `Cc1ccc(S(=O)(=O)c2ccc(Oc3ccc(Cl)cc3)cc2)cc1`, the inhibition is -26.6%.

In the case of `O=[N+]([O-])c1nonc1NCn1nnc2ccccc21`, the inhibition is -8%.

On to `Cc1ccc(C(=O)NCCNc2ccc([N+](=O)[O-])cc2Cl)cc1`, for which the inhibition is -20.4%.

In the case of `COc1ccc(C(=O)NC2CC(C)(C)NC(C)(C)C2)cc1OC`, the inhibition was -52.9%.

In the case of `O=C(CC1Nc2ccccc2NC1=O)Nc1ccccc1NC(=O)CC1Nc2ccccc2NC1=O` (stereo not drawn), the inhibition was 97.7% (active).

As for `CCOc1ccc(-c2cc(C(=O)Nc3ccncc3)c3ccccc3n2)cc1`, the inhibition is -20.9%.

Regarding `O=c1oc2c(-c3cc(Cl)ccc3Cl)cc(O)cc2s1`, the inhibition is 14%.

On to `Cc1cc(C(=O)N/N=C/c2ccc(Br)c([N+](=O)[O-])c2)n[nH]1`, for which the inhibition was -1.6%.

On to `CC1=NN(c2ccc(S(N)(=O)=O)cc2)C(=O)/C1=C\c1ccc(-c2ccc(Cl)c(C(=O)O)c2)o1`, for which the inhibition is -1.9%.

For the compound `O=C(NN1CCOCC1)c1cccc(F)c1`, the inhibition was -10.6%.

In the case of `O=C(Nc1ncc(Br)cc1Br)c1cccc2ccccc12`, the inhibition was 101%.

`CN(C)/C=C(/Cl)C=C1C(=O)c2ccccc2C1=O`: the inhibition was -2.3%.

With `O=C1C=CC2=C3Oc4c(ccc5cc(O)ccc45)C(c4ccccc4C(=O)O)C3C=CC2=C1` (stereo not drawn), the inhibition is 85.5% (active).

With `CCOc1ccc(-n2c(O)c(C=C3C=CC=N3)c(=O)[nH]c2=O)cc1`, the inhibition was 3%.

With `C=CCc1ccccc1OCCOc1c(I)cc(/C=C2/SC(=S)N(C)C2=O)cc1OC`, the inhibition was -23.1%.

For the compound `C/C(=N/NC(=O)c1ccccc1C)c1ccc(NC(=O)C(F)(F)F)cc1`, the inhibition was -15.5%.

On to `CC(NC(=O)C1CC(=O)N(c2ccc(Br)cc2)C1)c1ccccc1` (stereo not drawn), for which the inhibition is 16.1%.

`Cc1ccc(NC(=O)CC2SC(N)=NC2=O)c([N+](=O)[O-])c1` (stereo not drawn): the inhibition was 24.8%.

With `COc1ccc(CCNS(=O)(=O)c2cccc([N+](=O)[O-])c2)cc1`, the inhibition is 8.5%.

As for `Cc1ccc(-c2ccc(C)cc2N)c(N)c1`, the inhibition was -3%.

As for `COc1ccc(/C=C2/C(C)=C(C#N)c3nc(N)c(C#N)c(C)c32)cc1OC`, the inhibition was 24%.

Turning to `Cc1cc(C)c2cccc(NC(=S)NC(=O)c3cccc([N+](=O)[O-])c3)c2n1`, the inhibition is -0.4%.

For `Cc1cc(/C=C2/NC(=S)NC2=O)c(C)n1-c1ccc(N2CCOCC2)cc1`, the inhibition is 61.6% (active).

On to `CC(=O)c1sc(NC(=O)c2cc(Cl)ccc2[N+](=O)[O-])nc1C`, for which the inhibition was 4.8%.

For the compound `COc1ccc(OC)c(-n2c(O)c(C=Nc3cccc(C)c3)c(=O)[nH]c2=O)c1`, the inhibition was -17.5%.

In the case of `Cc1ccc(NC(=O)CC2Nc3cc(C)c(C)cc3NC2=O)cc1` (stereo not drawn), the inhibition was 33.7%.

As for `O=C(CN(c1cccc(Br)c1)S(=O)(=O)c1ccccc1)N1CCOCC1`, the inhibition was -30.2%.

With `COc1ccc(OC(C)C(=O)NCCc2nc3ccccc3[nH]2)cc1` (stereo not drawn), the inhibition is -9.3%.

Regarding `CCOC(=O)c1c(N2C(=O)C3CC(C)=C(C)CC3C2=O)sc2c1CCCC2` (stereo not drawn), the inhibition was -3.1%.

As for `Clc1cccc(CN2CCN(C3CCN(Cc4ccccc4)CC3)CC2)c1`, the inhibition is -6.2%.

Regarding `CCOc1cc(/C=N/n2cnnc2)ccc1OCCOc1ccccc1C`, the inhibition was -20.4%.

Regarding `O=C(CSc1nc2ccccc2c(=O)n1-c1ccccc1)Nc1ccccc1`, the inhibition is -19.9%.

With `COc1cccc(C2/C(=C(\O)c3ccc(Cl)cc3)C(=O)C(=O)N2c2cccnc2)c1` (stereo not drawn), the inhibition is -0.3%.

`O=C1N=c2ccc(I)cc2=C1c1[nH]c(=S)[nH]c1O`: the inhibition was -37.4%.

On to `O=c1[nH]c(=O)n(-c2ccc(Cl)cc2)c(O)c1/C=C1/C=CC=N1`, for which the inhibition is 37.9%.

`COc1ccccc1OCCCCOc1c(C)cccc1C`: the inhibition was 27.1%.

Take `CCOC(=O)C(=O)C1CCc2c([nH]c3ccc(C)cc23)C1=O` (stereo not drawn): the inhibition is -0.5%.

Consider `Cc1cccc(NC(=O)CCCOc2ccccc2)c1C`, for which the inhibition is -23.5%.

As for `O=C(O)c1cc(-c2ccc(/C=N/Nc3ccc(Cl)c(Cl)c3)o2)ccc1Cl`, the inhibition was 89.1% (active).

As for `COc1ccc(C(=O)N2CCN(Cc3cccc(OC)c3OC)CC2)cc1OC`, the inhibition was -15.2%.

Regarding `CC1=NN(c2ccc(S(N)(=O)=O)cc2)C(=O)/C1=C\c1ccc(-c2cc([N+](=O)[O-])ccc2C)o1`, the inhibition was 77.1% (active).

As to `CCOC(=O)COc1ccc(/C=N\n2nnnc2N)cc1OC`, the inhibition was -44.1%.

For the compound `CCN(CC)c1ccc(NC(=O)c2oc3ccccc3c2C)cc1`, the inhibition is 7.4%.

For the compound `O=C(Nc1cccc2ccccc12)c1ccc(-c2ccccc2)cc1`, the inhibition is -1.1%.

As to `COc1ccc(NC(=O)C2=C(C)NC(=O)NC2c2ccc(OC)cc2)cc1` (stereo not drawn), the inhibition is 24.2%.

Regarding `CCOC(=O)c1ccc(NC(=O)c2cc(OCC)cc(OCC)c2)cc1`, the inhibition is -14.7%.

As for `COc1ccc(N2C(=O)c3cccc4c(NC(CO)(CO)CO)ccc(c34)C2=O)cc1`, the inhibition is -0.7%.

Turning to `COc1cccc(NC(=O)CN(c2cccc([N+](=O)[O-])c2)S(=O)(=O)c2ccccc2)c1`, the inhibition is -23.4%.

For the compound `CC1(C)CC(NC(=O)c2ccccc2C(=O)O)CC(C)(C)N1`, the inhibition is -26.8%.

In the case of `COc1cc(/C=c2\sc3nc4c(C)cc(C)cc4n3c2=O)cc(Br)c1O`, the inhibition was -5.5%.

As to `S=c1n(CN2CCOCC2)nc(-c2ccccc2Cl)n1-c1ccccc1`, the inhibition was -3.8%.

For `O=S(=O)(O)c1nc2ccccc2n1-c1ccccc1`, the inhibition was 91.8% (active).

Take `CCOC(=O)c1sc(C)c(C(N)=O)c1N`: the inhibition is 0.2%.

For the compound `Cc1nc2cc(-c3ccc(Br)cc3)[nH]n2c(=O)c1C`, the inhibition was 10.2%.

As for `CCOC(=O)c1c(NC(=O)Cc2ccc(Cl)cc2)sc(C(=O)Nc2ccccc2OC)c1C`, the inhibition was 103% (active).

`COc1ccc([N+](=O)[O-])cc1NC(=O)CCc1ccccc1`: the inhibition was -10.6%.

As to `COC(=O)C1=NNC2(C)C(=O)N(c3ccccc3OC)C(=O)C12` (stereo not drawn), the inhibition was 97% (active).

For the compound `CCCCOc1ccc(/C=C2/C=C(c3ccccc3)OC2=O)cc1`, the inhibition was 21.2%.

`CCCCCCOc1ccc(/C=C2/C(=O)ON=C2c2ccccc2)cc1`: the inhibition is 1.2%.

In the case of `Cc1cccc(OCCOc2cccc(/C=N/n3cnnc3)c2)c1`, the inhibition is 112% (active).

As for `O=C(CCc1n[nH]c(=O)[nH]c1=O)N/N=C/c1ccc([N+](=O)[O-])cc1`, the inhibition was -17.4%.

Regarding `COc1ccc(/C=C2/SC(=S)N(Cc3ccccc3)C2=O)cc1OC`, the inhibition was -6.8%.

On to `CN(C)CCOC(=O)CCN1C(=O)/C(=C/c2ccc(Cl)cc2Cl)SC1=S`, for which the inhibition was -1.5%.

Regarding `Cc1cc(C)c2nc3s/c(=C\c4ccc(-c5ccccc5C(=O)O)o4)c(=O)n3c2c1`, the inhibition is 69.3% (active).

For the compound `CC1=NN(c2cccc(Cl)c2)C(=O)/C1=C\c1c(C)[nH]n(-c2ccccc2)c1=O`, the inhibition is -29.9%.

Regarding `CC(=Nc1cc(Cl)ccc1O)c1c(-c2ccccc2)[nH]n(-c2nc3ccccc3s2)c1=O`, the inhibition was 2.5%.

As to `CC(=O)c1nc2cc([N+](=O)[O-])ccc2n1Cc1ccccc1`, the inhibition is -31%.

Turning to `CCOC(=O)C1=C(O)/C(=C\c2cccc([N+](=O)[O-])c2)SC1=Nc1ccc(OC)cc1`, the inhibition was -20.7%.

On to `CC(=O)Oc1ccc(/C=C2\C=C(c3ccc(Br)cc3)OC2=O)c(OC(C)=O)c1`, for which the inhibition was 5.9%.

On to `O=C(Nc1cccc(O)c1)c1cccnc1`, for which the inhibition is -14.8%.

With `Cc1ccc2c(c1)C(c1ccccc1[N+](=O)[O-])CC(=O)N2` (stereo not drawn), the inhibition is -4.5%.

In the case of `CSc1nc(SC)c2c3c(sc2n1)COC(C)(C)C3`, the inhibition is 4.5%.

For `Cc1cccc(NC(=O)c2cc(-c3ccc(Br)cc3)nc3ccccc23)n1`, the inhibition was -30.2%.

Values taken from PubChem BioAssay AID1992 (Sanford-Burnham Center for Chemical Genomics, 2009).
